{"source": "PubChem BioAssay (Tox21)", "note": "Inconclusive results are not listed. The source made the active and inactive calls. Calls come from the whole dose curve; as a rule, active = well fitted cell-killing curve with a large enough effect in the repeat runs; inconclusive = weak or mixed curves, or effect the other way; inactive = flat fitted curve, though single readings scatter. % is set by controls: 0 for no effect and ±100 for the full control effect.", "data": [{"assay": "qHTS RealTime-Glo MT Cell Viability Assay in HEK293 cells - 16 hour (AID 1224872); note: top concentration of the series differs between compounds; nearly all actives have a fitted effect of over 50% in size", "conditions": "RealTime-Glo luminescence; series mostly up to 76.8 µM; activity change, negative = cytotoxicity: at the top concentration", "description": "National Center for Advancing Translational Sciences [NCATS]\nNIH Chemical Genomics Center [NCGC]\nU.S. Environmental Protection Agency [EPA]\nNational Institutes of Environmental Health Sciences [NIEHS]\nNational Toxicology Program [NTP]\nU.S. Food and Drug Administration [FDA]\nMeasure of cell viability is critical in the cell-base assay. Analysis of cell viability is necessary for the characterization of cell responses to cytotoxic drugs and environmental stress. A RealTime-Glo MT Cell Viability Assay to monitor cell viability in real time of continues cell culture during 40 hours of compound treatment was used to screen Tox21 10K library compounds in Hek293 cells. The RealTime-Glo MT Cell Viability Assay is a nonlytic, homogeneous, bioluminescent method to measure cell viability in real time using a simple, plate-based method. The assay involves adding NanoLuc luciferase and a cell-permeant prosubstrate to cells in culture. Viable cells reduce the proprietary prosubstrate to generate a substrate for NanoLuc luciferase. This substrate diffuses from cells into the surrounding culture medium, where it is rapidly used by the NanoLuc Enzyme to produce a luminescent signal. The signal correlates with the number of viable cells, making the assay well suited for cytotoxicity studies.\nTox21 Assay Protocol Summary:\nThe mixture of Hek293 cell suspension and reagents were dispensed at 600cells/6 ul/well in 1536-well tissue culture treated black solid bottom plates using a Multidrop dispenser. After the assay plates were incubated at a 37 C/5% CO2 incubator for 5 hours, 23 nL of compounds dissolved in DMSO, positive and negative controls was transferred to the assay plate by a pintool work station. The plates were incubated at 37 C for 40 hours. The luminescence intensity were measured at 0h, 8h, 16h, 24h, 32h and 40h time points using ViewLux plate reader during compound treatment.", "values": [{"smiles": "C[C@H]1O[C@H](O[C@H]2[C@H](O)[C@@H](O)[C@@H](O[C@H]3[C@H](O)[C@@H](O)[C@H](O)O[C@@H]3CO)O[C@@H]2CO)[C@H](O)[C@@H](O)[C@@H]1N[C@H]1C=C(CO)[C@@H](O)[C@H](O)[C@H]1O", "activity change, negative = cytotoxicity": "7.24% [at 35.3 µM] (inactive)"}, {"smiles": "Nc1ccc(C(=O)OCC(O)CO)cc1", "note": "(stereo not given)", "activity change, negative = cytotoxicity": "19.3% [at 35.3 µM] (inactive)"}, {"smiles": "CCCCCCCCCCCCC", "activity change, negative = cytotoxicity": "2.11% (inactive)"}, {"smiles": "NC(=O)NNC(N)=O", "activity change, negative = cytotoxicity": "10.4% (inactive)"}, {"smiles": "C=C(C)C(=O)OC", "activity change, negative = cytotoxicity": "-14.5% (inactive)"}, {"smiles": "CCCCC(CC)COC(=O)c1ccccc1", "note": "(stereo not given)", "activity change, negative = cytotoxicity": "1.23% (inactive)"}, {"smiles": "CC(=O)c1ccc2c(c1)CCCC2", "activity change, negative = cytotoxicity": "-4.73% (inactive)"}, {"smiles": "CCCOC(=O)CCCCC(=O)OCCC", "activity change, negative = cytotoxicity": "-2.74% (inactive)"}, {"smiles": "CCC(C)N", "note": "(stereo not given)", "activity change, negative = cytotoxicity": "-11.9% (inactive)"}, {"smiles": "Cc1nc2ccccc2c(=O)o1", "activity change, negative = cytotoxicity": "7.14% (inactive)"}, {"smiles": "CCOc1ccc(NC(=O)OC(C)C)cc1OCC", "activity change, negative = cytotoxicity": "-14.2% (inactive)"}, {"smiles": "NC(=O)NC(=O)Cc1ccccc1", "activity change, negative = cytotoxicity": "4.89% [at 35.3 µM] (inactive)"}, {"smiles": "O=C(COCCOCCOCC(=O)Nc1c(I)cc(I)c(C(=O)O)c1I)Nc1c(I)cc(I)c(C(=O)O)c1I", "activity change, negative = cytotoxicity": "2.61% [at 35.3 µM] (inactive)"}, {"smiles": "N#CCCOCCOCCC#N", "activity change, negative = cytotoxicity": "14.5% (inactive)"}, {"smiles": "CC(=O)N(CC(O)CO)c1c(I)c(C(=O)NCC(O)CO)c(I)c(C(=O)NCC(O)CO)c1I", "note": "(stereo not given)", "activity change, negative = cytotoxicity": "4.86% [at 35.3 µM] (inactive)"}, {"smiles": "CC(C)(CO)[C@@H](O)C(=O)NCCCO", "activity change, negative = cytotoxicity": "5.16% [at 35.3 µM] (inactive)"}, {"smiles": "Cc1c(C(C)C)c(=O)n(-c2ccccc2)n1C", "activity change, negative = cytotoxicity": "4.78% [at 35.3 µM] (inactive)"}, {"smiles": "CCCCC[Si](OCC)(OCC)OCC", "activity change, negative = cytotoxicity": "-21.5% (inactive)"}, {"smiles": "SCCSCCS", "activity change, negative = cytotoxicity": "3.03% (inactive)"}, {"smiles": "O=C(Nc1cccc(C2=NCCN2)c1)Nc1cccc(C2=NCCN2)c1", "activity change, negative = cytotoxicity": "-0.101% [at 15.8 µM] (inactive)"}, {"smiles": "CN[C@@H]1[C@@H](O)[C@@H](O[C@@H]2[C@H](O)[C@H](O[C@H]3OC(CN)=CC[C@H]3N)[C@@H](N)C[C@H]2N)OCC1(C)O", "note": "(stereo not given in full)", "activity change, negative = cytotoxicity": "-0.996% [at 35.3 µM] (inactive)"}, {"smiles": "COc1cccc2sc(N)nc12", "activity change, negative = cytotoxicity": "-2.93% (inactive)"}, {"smiles": "CCCCCCCCCCCCCCCCCCN(C)C", "activity change, negative = cytotoxicity": "-2.99% [at 35.3 µM] (inactive)"}, {"smiles": "COC(/C=C(\\C)CCC=C(C)C)OC", "activity change, negative = cytotoxicity": "0.942% (inactive)"}, {"smiles": "CCOC(=O)CCc1ccccc1", "activity change, negative = cytotoxicity": "0.795% (inactive)"}, {"smiles": "CO/N=C(/C(=O)N[C@@H]1C(=O)N2C(C(=O)O)=C(Cn3nnc(C)n3)CS[C@H]12)c1csc(N)n1", "activity change, negative = cytotoxicity": "-0.851% [at 35.3 µM] (inactive)"}, {"smiles": "C1=CCC(c2ccccc2)CC1", "note": "(stereo not given)", "activity change, negative = cytotoxicity": "-0.596% (inactive)"}, {"smiles": "C=C(C)[C@@H]1CC[C@@H](C)C[C@@H]1O", "activity change, negative = cytotoxicity": "3.37% (inactive)"}, {"smiles": "CC(C)c1ccccc1O", "activity change, negative = cytotoxicity": "16.9% (inactive)"}, {"smiles": "C[CH2][Ge]([Cl])([CH2]C)[CH2]C", "activity change, negative = cytotoxicity": "1.65% (inactive)"}, {"smiles": "CC(C)C(=O)Nc1cccc(C(F)(F)F)c1", "activity change, negative = cytotoxicity": "-15.4% [at 35.3 µM] (inactive)"}, {"smiles": "Nc1ccc(/C=C/c2ccc(N)cc2S(=O)(=O)O)c(S(=O)(=O)O)c1", "activity change, negative = cytotoxicity": "2.56% [at 0.29 µM] (inactive)"}, {"smiles": "Nc1ccnc(=O)[nH]1", "activity change, negative = cytotoxicity": "2.22% (inactive)"}, {"smiles": "O=P(O)(O)OCC(O)CO", "note": "(stereo not given)", "activity change, negative = cytotoxicity": "2.79% [at 35.3 µM] (inactive)"}, {"smiles": "BrC/C=C/CBr", "activity change, negative = cytotoxicity": "1.42% [at 15.8 µM] (inactive)"}, {"smiles": "CC(C)(c1ccc(Oc2ccc3c(c2)C(=O)OC3=O)cc1)c1ccc(Oc2ccc3c(c2)C(=O)OC3=O)cc1", "activity change, negative = cytotoxicity": "12.5% (inactive)"}, {"smiles": "CC(=O)OC(C)c1ccccc1", "note": "(stereo not given)", "activity change, negative = cytotoxicity": "-0.842% (inactive)"}, {"smiles": "CCOC(=O)CC#N", "activity change, negative = cytotoxicity": "0.139% (inactive)"}, {"smiles": "C=CCOc1cc(Cl)ccc1C(=O)NCCN(CC)CC", "activity change, negative = cytotoxicity": "-14.2% [at 35.3 µM] (inactive)"}, {"smiles": "CC(C)(C)c1ccc(C=O)cc1", "activity change, negative = cytotoxicity": "-0.872% (inactive)"}]}]}
